{
  "source": "paper PMC4336329",
  "about": "(PLoS ONE, 2015)",
  "note": "Among all 310,000 compounds or so, about 14,000 (4.5%) showed an effect of 50% or more. Effects have a minus sign here. The entries come from a sample that favours strong results as a whole.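 Note: peak tail current of the secondary pulse compared with the same well before compound.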",
  "data": [
    {"biological_target": "human ether-à-go-go-related gene (hERG) potassium channel (human, UniProt Q12809)", "sequence (Q12809 whole entry, looked up)": "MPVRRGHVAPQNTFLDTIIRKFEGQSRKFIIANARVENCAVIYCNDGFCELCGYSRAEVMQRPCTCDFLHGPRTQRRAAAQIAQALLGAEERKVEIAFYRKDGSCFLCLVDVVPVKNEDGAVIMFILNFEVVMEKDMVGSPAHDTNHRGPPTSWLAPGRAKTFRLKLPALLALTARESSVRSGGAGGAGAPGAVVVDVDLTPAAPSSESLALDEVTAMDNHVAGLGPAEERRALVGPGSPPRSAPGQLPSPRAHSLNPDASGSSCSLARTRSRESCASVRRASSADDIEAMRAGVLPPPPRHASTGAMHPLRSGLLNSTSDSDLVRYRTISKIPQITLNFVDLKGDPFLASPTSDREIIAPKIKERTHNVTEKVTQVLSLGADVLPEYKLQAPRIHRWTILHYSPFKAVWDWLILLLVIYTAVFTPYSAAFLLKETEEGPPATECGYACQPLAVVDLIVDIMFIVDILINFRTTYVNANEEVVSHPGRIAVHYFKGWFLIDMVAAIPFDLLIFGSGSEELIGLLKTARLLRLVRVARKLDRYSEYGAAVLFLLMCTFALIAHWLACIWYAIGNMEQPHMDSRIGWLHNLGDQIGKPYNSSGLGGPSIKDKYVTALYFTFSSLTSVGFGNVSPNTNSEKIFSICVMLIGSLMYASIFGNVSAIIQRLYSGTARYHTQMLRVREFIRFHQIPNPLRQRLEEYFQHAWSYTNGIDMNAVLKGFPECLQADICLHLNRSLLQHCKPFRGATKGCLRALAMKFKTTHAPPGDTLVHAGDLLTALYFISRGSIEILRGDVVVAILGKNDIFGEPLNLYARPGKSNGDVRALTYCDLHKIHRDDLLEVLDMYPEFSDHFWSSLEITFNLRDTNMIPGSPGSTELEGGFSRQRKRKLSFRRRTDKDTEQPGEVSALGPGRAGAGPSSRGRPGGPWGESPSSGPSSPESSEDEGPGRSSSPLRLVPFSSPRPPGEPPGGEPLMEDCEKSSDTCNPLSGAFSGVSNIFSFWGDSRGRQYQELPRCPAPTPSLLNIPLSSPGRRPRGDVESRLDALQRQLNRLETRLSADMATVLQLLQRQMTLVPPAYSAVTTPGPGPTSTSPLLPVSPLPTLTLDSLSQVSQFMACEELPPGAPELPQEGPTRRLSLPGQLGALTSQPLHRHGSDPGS", "experiment": "primary screen, population patch clamp on CHO cells stably expressing hERG; higher = less effect of the substance", "units": {"hERG current change (%, negative = inhibition) at 10uM": "%"}, "values": [
      {"smiles": "CC(C)NC(=O)c1ccccc1NC(=O)C1CC(=O)N(C(C)C)C1", "note": "(centres unmarked)", "hERG current change (%, negative = inhibition) at 10uM": 42.9},
      {"smiles": "O=C(c1cccc([N+](=O)[O-])c1)N1CCN(Cc2ccccc2)CC1", "hERG current change (%, negative = inhibition) at 10uM": -9.31},
      {"smiles": "Cn1c(N2CCCC2)nc2c1c(=O)n(Cc1ccc(F)cc1)c(=O)n2C", "hERG current change (%, negative = inhibition) at 10uM": 0.592},
      {"smiles": "O=C(OCc1ccccc1Cl)c1cc([N+](=O)[O-])ccc1N1CCOCC1", "hERG current change (%, negative = inhibition) at 10uM": -23.1},
      {"smiles": "CCSc1cc(C)nc2ncnn12", "hERG current change (%, negative = inhibition) at 10uM": -0.742},
      {"smiles": "COc1ccc(NC(=O)c2oc3ccccc3c2NC(=O)C(C)(C)C)cc1", "hERG current change (%, negative = inhibition) at 10uM": 11.3},
      {"smiles": "CC12CCC(C/C1=N\\OC(=O)c1c(F)cccc1F)C2(C)C", "note": "(centres unmarked)", "hERG current change (%, negative = inhibition) at 10uM": -0.495},
      {"smiles": "CC(=O)NC(Cc1ccc(F)c(F)c1)C(=O)NC1CCN(c2c(Cc3ccccc3)c(C)nc3ncnn23)CC1", "note": "(centres unmarked)", "hERG current change (%, negative = inhibition) at 10uM": -58.7},
      {"smiles": "O=C(Nc1ccccc1O)c1ccc(C(=O)c2ccccc2)o1", "hERG current change (%, negative = inhibition) at 10uM": 11.2},
      {"smiles": "CC(C)Oc1ccc(S(=O)(=O)N2CCOCC2)cc1NC(=O)C1CCCCC1", "hERG current change (%, negative = inhibition) at 10uM": -19.6},
      {"smiles": "CCOc1ccc(C(CC(=O)O)NC(=O)COc2ccccc2OC)cc1OC", "note": "(centres unmarked)", "hERG current change (%, negative = inhibition) at 10uM": 26.4},
      {"smiles": "COC(=O)c1c(NC(=O)c2ccccc2)sc2c1CC(C)(C)NC2(C)C", "hERG current change (%, negative = inhibition) at 10uM": -5},
      {"smiles": "CCOCCCNCc1cc(Br)ccc1OCc1ccccc1", "hERG current change (%, negative = inhibition) at 10uM": -68.1},
      {"smiles": "Cn1c(N)c(C(=O)COC(=O)CC2CC3CCC2C3)c(=O)n(C)c1=O", "note": "(centres unmarked)", "hERG current change (%, negative = inhibition) at 10uM": -64.4},
      {"smiles": "O=C(O)CCC(=O)N1CCc2cc(S(=O)(=O)NC3CCCc4ccccc43)ccc21", "note": "(centres unmarked)", "hERG current change (%, negative = inhibition) at 10uM": -5.02},
      {"smiles": "Cc1cccc(NC(=O)CSc2nnc(C)c(C)n2)c1", "hERG current change (%, negative = inhibition) at 10uM": 15.3},
      {"smiles": "NC(=O)CC(NC(=O)Cc1ccc(Cl)cc1)c1ccc(NC2CC3CCC2C3)c([N+](=O)[O-])c1", "note": "(centres unmarked)", "hERG current change (%, negative = inhibition) at 10uM": -3.01},
      {"smiles": "Cn1cc(Cl)nc1C(O)c1ccccc1", "note": "(centres unmarked)", "hERG current change (%, negative = inhibition) at 10uM": 7.21},
      {"smiles": "COc1ccc(C(=O)Nc2nnc(S(=O)(=O)N3CCOCC3)s2)cc1", "hERG current change (%, negative = inhibition) at 10uM": -3.02},
      {"smiles": "O=S(=O)(c1cccc2nonc12)N1CCN(c2ccccc2F)CC1", "hERG current change (%, negative = inhibition) at 10uM": 4.42},
      {"smiles": "CC(C)c1onc(C(=O)N2CCN(c3ccccc3)CC2)c1[N+](=O)[O-]", "hERG current change (%, negative = inhibition) at 10uM": 14.1},
      {"smiles": "COc1ccc(CC(=O)N2CCN(c3ccccn3)CC2)cc1OC", "hERG current change (%, negative = inhibition) at 10uM": 8.9},
      {"smiles": "COc1ccc(C)cc1NC(=O)CCN1CCN(C/C=C/c2ccccc2)CC1", "hERG current change (%, negative = inhibition) at 10uM": -77.1},
      {"smiles": "CN(CC(=O)Nc1cccc(F)c1)C(=O)CCC1CCCCC1", "hERG current change (%, negative = inhibition) at 10uM": 17.7},
      {"smiles": "O=C(COC(=O)/C=C/c1ccc(Cl)cc1)NCCN1C(=O)CSC1=O", "hERG current change (%, negative = inhibition) at 10uM": -21.2},
      {"smiles": "CCn1c(/C=C/Nc2ccccc2)[n+](CC)c2ccc(C(=O)OCC(F)(F)F)cc21.[I-]", "hERG current change (%, negative = inhibition) at 10uM": -81.6},
      {"smiles": "O=C1CC(N2CCC(n3c(=O)[nH]c4ccccc43)CC2)C(=O)N1c1ccc(F)cc1", "note": "(centres unmarked)", "hERG current change (%, negative = inhibition) at 10uM": -7.5},
      {"smiles": "CCOc1ccc2oc(C(=O)N3CCN(c4ccccn4)CC3)c(C)c2c1", "hERG current change (%, negative = inhibition) at 10uM": -34.3},
      {"smiles": "COc1ccc(-c2cc(C)no2)cc1S(=O)(=O)NCCCN1CCN(c2ccccc2)CC1", "hERG current change (%, negative = inhibition) at 10uM": -68},
      {"smiles": "COc1ccc(S(=O)(=O)N2CCCC(C(=O)O)C2)cc1Cl", "note": "(centres unmarked)", "hERG current change (%, negative = inhibition) at 10uM": 6.43},
      {"smiles": "COc1cc(C(=O)NCC(=O)N/N=C(/C)c2cccs2)cc(OC)c1OC", "hERG current change (%, negative = inhibition) at 10uM": -0.388},
      {"smiles": "COc1ccc(C2=NNC(c3ccco3)=Nc3ccc(F)cc32)cc1", "hERG current change (%, negative = inhibition) at 10uM": -10.8},
      {"smiles": "CCC(=O)c1ccc(OCC(O)CN2CCOCC2)cc1", "note": "(centres unmarked)", "hERG current change (%, negative = inhibition) at 10uM": 7.44},
      {"smiles": "c1ccc2[nH]c(NCCCN3CCOCC3)nc2c1", "hERG current change (%, negative = inhibition) at 10uM": -6.61},
      {"smiles": "CN(C)CCOC(=O)c1sc2ccccc2c1Cl.Cl", "hERG current change (%, negative = inhibition) at 10uM": -29.4},
      {"smiles": "CC(C)C[C@@H](CSc1ccc(Br)cc1)N1CCN(CCc2ccccc2)CCC1=O", "hERG current change (%, negative = inhibition) at 10uM": -70.6},
      {"smiles": "COc1ccc(CCNC(=O)c2cc(-c3ccccn3)nc3c(Cl)cccc23)cc1OC", "hERG current change (%, negative = inhibition) at 10uM": 10.5},
      {"smiles": "O=C(Nc1cc(Cl)ccc1O)C1CC(c2ccccc2Cl)=NO1", "note": "(centres unmarked)", "hERG current change (%, negative = inhibition) at 10uM": 20.3},
      {"smiles": "CCn1c(SCC(=O)Nc2ccc(OC)cc2)nc2nc3c(cc2c1=O)CCCC3", "hERG current change (%, negative = inhibition) at 10uM": -62.6},
      {"smiles": "CCn1c(=O)cc(SCC(=O)N2CCN(c3ccccc3F)CC2)c2ccccc21", "hERG current change (%, negative = inhibition) at 10uM": -21.7},
      {"smiles": "CN(C)CCCOC(=O)c1ccccc1Cl.Cl", "hERG current change (%, negative = inhibition) at 10uM": -0.792},
      {"smiles": "CC(=O)NC(Cc1cc(C)ccc1C)C(=O)N1CCN(C(=O)c2ccc([N+](=O)[O-])cc2)CC1", "note": "(centres unmarked)", "hERG current change (%, negative = inhibition) at 10uM": -30.2},
      {"smiles": "COC(=O)c1ccc(/C=C/c2c(-c3ccc(OC)cc3)oc3ccc(N4CCOCC4)cc23)cc1", "hERG current change (%, negative = inhibition) at 10uM": 25.7},
      {"smiles": "CCOC(=O)c1c(-n2c(C)cc(/C=C3/C(=O)NC(=O)N(CC)C3=O)c2C)sc2c1CCCC2", "hERG current change (%, negative = inhibition) at 10uM": 2.36}
    ]}
  ]
}
